Most compounds without a hit are left out; they make up all but 6.6% or so of the library.
Beta apoptosis: beta cell apoptosis inhibition; INS-1E cytokine-induced death, ATP luminescence, 48 h; percent of positive-control rescue, neutral wells zero; 0.8% of 300,000 active; protection from apoptosis, % (test concentration not listed);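 active = Every replicate reaches about 75%, or at least half do and their mean reaches it too, limit read from the data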;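 also: higher means more ATP so stronger rescue from cytokine killing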
CSC inhib: blocks cancer stem cells | cancer stem cell-like cells viability, luminescence | inhibition, % at 7.5 µM | 1.1% of 300,000 active | AID 2717; in the data active = inhibition above about 75%; tested in HMLE shEcad cells
MPTP inh: blocks calcium-induced mitochondrial swelling. isolated mouse mitochondria, Ca2+ swelling absorbance, 30 min. inhibition, % at 10 µM. 1.4% of 360,000 active;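 active = inhibition of 50% or more, scaled per plate between neutral and stimulator controls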
Mdm2 MdmX PPI: disrupts the human Mdm2-MdmX interaction; O15151+Q00987; SaOS-2 split-luciferase Mdm2/MdmX complementation, luminescence; inhibition, % at 8 µM; 3% of 330,000 active; AID 485346;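 active = inhibition of at least 50% at 8 µM in the primary screen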
Target sequence (O15151 whole entry, looked up): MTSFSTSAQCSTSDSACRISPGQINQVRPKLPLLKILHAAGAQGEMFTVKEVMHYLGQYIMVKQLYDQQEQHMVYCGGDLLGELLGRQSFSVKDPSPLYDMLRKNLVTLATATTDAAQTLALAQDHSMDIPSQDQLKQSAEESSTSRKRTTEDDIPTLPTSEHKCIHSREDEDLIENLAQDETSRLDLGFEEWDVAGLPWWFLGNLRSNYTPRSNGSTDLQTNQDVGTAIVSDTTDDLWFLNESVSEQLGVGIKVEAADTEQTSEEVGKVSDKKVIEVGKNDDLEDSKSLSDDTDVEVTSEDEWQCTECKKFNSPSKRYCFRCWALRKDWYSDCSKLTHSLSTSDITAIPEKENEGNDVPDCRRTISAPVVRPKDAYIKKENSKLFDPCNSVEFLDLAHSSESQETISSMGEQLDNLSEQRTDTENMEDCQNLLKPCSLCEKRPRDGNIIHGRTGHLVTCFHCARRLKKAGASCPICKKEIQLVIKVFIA
Target sequence (Q00987 whole entry, looked up): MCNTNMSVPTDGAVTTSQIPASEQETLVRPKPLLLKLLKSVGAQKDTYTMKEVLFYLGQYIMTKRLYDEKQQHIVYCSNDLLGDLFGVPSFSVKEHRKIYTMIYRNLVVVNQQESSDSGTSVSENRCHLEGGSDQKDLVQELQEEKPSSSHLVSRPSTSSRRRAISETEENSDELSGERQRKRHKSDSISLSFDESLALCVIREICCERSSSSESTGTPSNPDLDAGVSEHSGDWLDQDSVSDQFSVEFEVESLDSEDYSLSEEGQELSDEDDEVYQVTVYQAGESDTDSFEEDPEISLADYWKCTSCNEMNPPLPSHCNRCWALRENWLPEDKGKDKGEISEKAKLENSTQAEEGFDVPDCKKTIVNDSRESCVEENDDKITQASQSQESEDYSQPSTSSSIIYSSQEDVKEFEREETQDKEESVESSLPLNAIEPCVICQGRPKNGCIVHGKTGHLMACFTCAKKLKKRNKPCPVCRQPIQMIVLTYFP
Gli-Sufu antag: blocks Gli-Sufu signaling in a luciferase reporter. Sufu-KO-LIGHT fibroblasts, Gli luciferase reporter luminescence. inhibition, % at 5 µM. 0.74% of 340,000 active;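 active = inhibition above about 55%, limit read from the data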
NR3A LBD binder: modulators (binders) of human NR3A ligand-binding domain; NR3A LBD differential scanning fluorimetry, Tm shift; 0% = protein alone, 100% = glycine-bound protein; Tm shift relative to glycine control, % at 25 µM; 2.5% of 340,000 active; AID 1259313;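 active = melting temperature shift of at least 10% of the positive control shift, at one fixed dose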
Mdm2-MdmX conf: confirmation of human Mdm2/MdmX interaction inhibitors; 55% of 10,000 active; AID 489028; shares compounds with Mdm2 MdmX PPI; inhibition, % at 8 µM; Mdm2-MdmX binding, luminescent assay; in the data active = inhibition above about 40%
Full FLuc ctr: full-length luciferase inhibition in Mdm2/MdmX counter-screen. inhibition, % at 8 µM. 77% of 6,200 active. shares compounds with Mdm2 MdmX PPI. SaOS-2 full-length luciferase counterscreen, luminescence;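 active = mean inhibition at 8 µM reaching about 37%, which flags the compound as non-specific, limit read from the data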;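 also: p53-null SaOS-2 cells with luciferase driven by a doxycycline-inducible promoter; compound on cells about two nights before reading with doxycycline added after day one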
Numbers stand for hits; 0 = inactive; - = no result shown.

SMILES	Beta apoptosis	CSC inhib	MPTP inh	Mdm2 MdmX PPI	Gli-Sufu antag	NR3A LBD binder	Mdm2-MdmX conf	Full FLuc ctr
O=C(Cc1ccc(-n2cccc2)cc1)NCc1cccs1	0	0	0	55	0	0	47	67
COc1ccc(CCNc2nnc(Sc3nnnn3-c3ccccc3)s2)cc1OC	0	0	0	79	0	0	70	83
Cc1cccc2sc(NC(=O)c3cc(S(=O)(=O)N(C)C)ccc3N3CCCC3)nc12	0	0	0	65	0	0	70	45
Cc1ccc(S(=O)(=O)Nc2ccc3c(c2)nc(CCN2CCCC2)n3C)cc1	0	0	0	0	0	0	-	-
c1ccc(-c2cc3ccccc3[nH]2)cc1	0	0	0	0	0	0	-	-
Cc1cccc(C=NOCCc2ccccc2)n1	-	-	0	-	0	0	-	-
CCCNS(=O)(=O)c1cccc(C(=O)OCc2cc(=O)oc3cc(OC)ccc23)c1	0	0	0	70	0	0	56	66
Cc1cccc(C)c1Nc1c(-c2ccccn2)nc2ccccn12	0	0	0	77	0	0	58	41
Nc1nnc(SCC(=O)c2ccc3c(c2)NC(=O)CO3)s1	0	0	0	0	0	0	-	-
CS(=O)(=O)Nc1cccc(-c2ccc3nncn3c2)c1	-	-	0	-	-	-	-	-
CCOC(=O)c1c(NC(C)=O)sc2c(OCCN(CC)CC)c(Br)ccc12	0	0	0	55.2	0	0	0	-
CCC(=O)c1ccc(OCC(=O)OCC(=O)NC2CCCCCCC2)cc1	0	-	0	0	0	0	-	-
O=P(CCCCCCCCCP(=O)(c1ccccc1)c1ccccc1)(c1ccccc1)c1ccccc1	-	0	0	65.6	0	0	0	-
COc1cccc(NC(=O)c2ccc(CN3CCN(c4ccccc4)CC3)cc2)c1	0	0	0	57	0	0	0	-
Cc1cc(C(=O)CSc2ccc(F)cc2)cc(C)c1OC(=S)N(C)C	0	-	0	58	0	0	84	107
O=C1N(c2ccccc2C(F)(F)F)O[C@]1(c1ccccc1)C1CCCC1	0	0	0	79.3	0	0	53.2	50.2
CCC(=O)Nc1ccc(S(=O)(=O)Nc2nccs2)cc1	0	0	0	0	0	0	-	-
CCOc1cccc(-c2c(C(=O)N/N=C/c3ccsc3)nnn2-c2nonc2N)c1	-	0	0	0	0	0	-	-
COc1ccc(CN2C(=NC(=O)c3ccccc3)SC3CS(=O)(=O)CC32)cc1 (centres undefined)	0	0	0	50.1	0	0	0	-
COc1ccc(-c2sc3ccccc3c2-c2ccc(OCCN3CCCCC3)cc2)cc1	103	139	0	88	0	0	0	-
CCN1CCN(Cc2ccc(NC(=O)c3ccc(C)c(NC(=O)c4nccnc4N)c3)cc2C(F)(F)F)CC1	0	0	0	97	0	0	64	42
COC(=O)c1sccc1NC(=O)/C=C/c1ccc(Cl)cc1Cl	0	0	0	56	0	0	0	-
CCC(CC)c1nnc(NC(=O)CCc2ccccc2OC)s1	0	0	0	0	0	0	-	-
Cc1ccc(OCCN2CCN(CC(O)Cn3c4ccccc4c4ccccc43)CC2)cc1 (centres undefined)	0	89.6	-	84.6	-	-	0	-
COc1ccc(NC(=O)C[C@H]2C(=O)N(C3CCCCC3)C[C@@H]2c2ccccc2)cc1	-	-	0	-	-	-	-	-
COc1cc(Cl)cc(C(=O)O)c1OCC(=O)O	0	0	0	0	0	0	-	-
CCC(C)[C@H](NC(=O)C1CC(=O)N(c2ccc(OC)cc2)C1)C(=O)N1CCCCC1 (some centres undefined)	0	0	0	0	0	0	-	-
Cc1cccc(N2CCN(C(=O)c3c(-c4ccccc4Cl)noc3C)CC2)c1C	0	0	0	59	-	-	76	71
COc1ccc(OC)c(C(=O)c2ccc(C(=O)Nc3ccc4ccccc4c3)cc2)c1	0	0	0	0	0	0	-	-
O=C(COC(=O)COc1ccccc1F)Nc1ccc2c(c1)OCO2	0	-	0	0	0	0	-	-

Screens deposited in PubChem BioAssay by several laboratories.
